Calls of active or inactive are those of the source. The calls were made as follows: active = hit-call score of the fitted dose curve at least 0.9, where 1 is the maximum; inactive = score below 0.9.

A short description of test [1]: ATG_E_Box_CIS: Attagene CIS-FACTORIAL HepG2 Assay for human Enhancer Box (E-box) (AID 2282936). To be noted: HepG2 E-box cis-reporter transcription, actives raise or lower the signal. Put shortly:
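DMSO served as negative control and baseline for bidirectional fitting. Human hepatoma HepG2 cells, transiently transfected with cis-reporter constructs, were dosed 24 h; reporter mRNA read by RT-PCR and capillary electrophoresis.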

Test [2] is described as follows: ATG_M_61_CIS: Attagene CIS-FACTORIAL HepG2 Assay for M61 Transcription Factor (Internal Marker) (AID 2282937). Conditions: HepG2 Attagene CIS-FACTORIAL M61 internal marker reporter; actives raise or lower the signal. An outline of the steps:
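HepG2 cells transiently transfected with multiplexed cis-promoter reporter units reporting endogenous transcription factor activity, measured 24 h after dosing. Reporter mRNA quantified by RT-PCR and capillary electrophoresis; bidirectional fit against DMSO baseline.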

Test [3] is described as follows: ATG_EGR_CIS: Attagene CIS-FACTORIAL HepG2 Assay for human Early Growth Response 1 (EGR1) (AID 2282938). To be noted: HepG2 Attagene CIS-FACTORIAL EGR reporter mRNA; actives raise or lower the signal. An outline of the steps:
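HepG2 cells transiently transfected with cis-element-driven multiplexed reporter units, dosed for 24 h. EGR1-element reporter mRNA quantified by RT-PCR, 6-FAM labelling, HpaI digestion and capillary electrophoresis; bidirectional fit versus DMSO.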

Test [4] can be described thus: ATG_M_19_CIS: Attagene CIS-FACTORIAL HepG2 Assay for M19 Transcription Factor (Internal Marker) (AID 2282939). Conditions: HepG2 Attagene CIS-FACTORIAL M19 internal marker reporter; actives raise or lower the signal. Put shortly:
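Following a 24 h exposure, RNA from transfected HepG2 cells was reverse-transcribed, PCR-amplified with reporter-specific primers, end-labelled with 6-FAM and HpaI-digested before capillary separation. Values represent gain or loss versus DMSO.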

Test [5] in a line: ATG_ERE_CIS: Attagene CIS-FACTORIAL HepG2 Assay for Estrogen Response Element (ERE) (AID 2282940). To be noted: HepG2 ERE cis-reporter, Attagene RNA transcript; actives raise or lower the signal. Put shortly: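 HepG2, transient cis-reporter units, 24 h exposure. RNA isolated, oligo(dT) RT, reporter-specific PCR, FAM extension, HpaI cut, CE detection. Gain/loss-of-signal vs DMSO.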

Test [6] can be described thus: ATG_Ets_CIS: Attagene CIS-FACTORIAL HepG2 Assay for human Erythroblast Transformation Specific (ETS) (AID 2282941). To be noted: HepG2 ETS cis-reporter transcription, actives raise or lower the signal. An outline of the steps:
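HepG2 cells transfected with multiple cis-regulated reporter units measuring endogenous ETS-driven transcription, 24 h after dosing. Reporter mRNA quantified by RT-PCR with capillary electrophoresis; bidirectional fit relative to DMSO.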

In test [7] the target is Hepatocyte nuclear factor 3-beta (Homo sapiens) (UniProt Q9Y261). Nature of the test: ATG_FoxA2_CIS: Attagene CIS-FACTORIAL HepG2 Assay for human Forkhead box A2 (FOXA2) (AID 2282942). To be noted: HepG2 cis-reporter transcription factor activity, 24 h; actives raise or lower the signal. An outline of the steps: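 HepG2 transiently transfected with a multiplexed cis-promoter reporter library read endogenous FOXA2 activity. After 24 h compound exposure, reporter mRNA was quantified by RT-PCR, HpaI digestion and capillary electrophoresis. Bidirectional fit against DMSO.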
Hepatocyte nuclear factor 3-beta (Homo sapiens), sequence (Q9Y261 whole entry, looked up): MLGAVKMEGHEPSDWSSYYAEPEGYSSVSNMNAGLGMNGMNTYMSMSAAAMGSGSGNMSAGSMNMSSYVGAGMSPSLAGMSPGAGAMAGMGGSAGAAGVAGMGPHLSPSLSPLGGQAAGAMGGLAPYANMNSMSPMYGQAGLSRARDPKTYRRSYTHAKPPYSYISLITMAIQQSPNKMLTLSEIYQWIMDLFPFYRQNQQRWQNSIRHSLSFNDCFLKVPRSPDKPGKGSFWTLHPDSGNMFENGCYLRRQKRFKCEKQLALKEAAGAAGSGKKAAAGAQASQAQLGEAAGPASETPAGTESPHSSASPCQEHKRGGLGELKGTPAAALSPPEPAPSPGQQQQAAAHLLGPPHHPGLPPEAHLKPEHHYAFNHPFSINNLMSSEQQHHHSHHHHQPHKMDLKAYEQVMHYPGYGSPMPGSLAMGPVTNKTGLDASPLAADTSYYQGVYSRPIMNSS

Test [8] can be described thus: ATG_FoxO_CIS: Attagene CIS-FACTORIAL HepG2 Assay for human Forkhead box O (FoxO) (AID 2282943). Conditions: HepG2 Attagene cis-reporter, FoxO element, mRNA; actives raise or lower the signal. An outline of the steps:
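Endogenous transcription factor activity read from multiplexed cis-promoter reporter transcripts in transiently transfected HepG2, 24 h after dosing. Reporter RNA measured via RT-PCR plus capillary electrophoresis of FAM-labeled products; gain or loss relative to DMSO.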

Test [9] in a line: ATG_GATA_CIS: Attagene CIS-FACTORIAL HepG2 Assay for human GATA Binding Protein (AID 2282944). Conditions: HepG2 GATA cis-element reporter, Attagene multiplex mRNA; actives raise or lower the signal. An outline of the steps: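 DMSO serves as negative control and baseline for bidirectional fitting of reporter mRNA changes. HepG2 cells bearing transiently transfected cis-promoter reporters were exposed 24 h; transcripts detected via RT-PCR and capillary electrophoresis.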

Test [10] can be described thus: ATG_GLI_CIS: Attagene CIS-FACTORIAL HepG2 Assay for human Zinc Finger Protein GLI1 (AID 2282945). Conditions: HepG2, Attagene cis-factorial reporter mRNA, GLI element; actives raise or lower the signal. An outline of the steps:
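Bidirectional curve fits relative to DMSO, using reporter mRNA levels from RT-PCR plus capillary electrophoresis. Cells were HepG2 transiently carrying cis-regulated reporter constructs, harvested 24 h after dosing.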

For test [11], the target named is Bile acid receptor (Homo sapiens) (UniProt Q96RI1). Nature of the test: ATG_IR1_CIS: Attagene CIS-FACTORIAL HepG2 Assay for human Nuclear Receptor Subfamily 1 Group H Member 4 (NR1H4), IR1 submotif (AID 2282946). Conditions: IR1 reporter transcription, actives raise or lower the signal. Put shortly: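 Cells (human HepG2) carry transiently transfected cis-promoter reporter transcription units. Compounds are incubated 24 h, total RNA is reverse-transcribed and amplified, and labelled fragments are resolved by capillary electrophoresis. Curves use DMSO as baseline.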
Bile acid receptor (Homo sapiens), sequence (Q96RI1 whole entry, looked up, the tested form may be a part): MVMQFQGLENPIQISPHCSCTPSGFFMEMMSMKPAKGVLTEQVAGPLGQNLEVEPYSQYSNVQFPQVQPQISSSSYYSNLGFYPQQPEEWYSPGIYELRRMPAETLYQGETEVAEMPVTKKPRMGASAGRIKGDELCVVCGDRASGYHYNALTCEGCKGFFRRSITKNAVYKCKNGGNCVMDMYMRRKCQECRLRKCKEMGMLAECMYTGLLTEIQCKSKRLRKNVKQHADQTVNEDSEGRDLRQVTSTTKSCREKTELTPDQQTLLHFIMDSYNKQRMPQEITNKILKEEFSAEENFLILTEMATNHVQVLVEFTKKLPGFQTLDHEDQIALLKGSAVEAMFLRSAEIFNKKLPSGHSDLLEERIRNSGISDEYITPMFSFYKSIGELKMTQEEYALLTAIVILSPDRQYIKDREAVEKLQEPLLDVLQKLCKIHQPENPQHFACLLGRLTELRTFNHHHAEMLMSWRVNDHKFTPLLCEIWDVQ

The nature of test [12]: ATG_GRE_CIS: Attagene CIS-FACTORIAL HepG2 Assay for human Glucocorticoid Response Elements (GRE) (AID 2282947). Conditions: HepG2 GRE cis-reporter, Attagene multiplex mRNA; actives raise or lower the signal. An outline of the steps: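 Assay uses human hepatoma HepG2 cells transfected with cis-promoter reporter units, exposed 24 h. mRNA from reporters detected by RT-PCR plus capillary electrophoresis; DMSO serves as negative control and baseline.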

Test [13] is described as follows: ATG_ISRE_CIS: Attagene CIS-FACTORIAL HepG2 Assay for human Interferon Regulatory Factor 1 (IRF1) binding to an Interferon-Stimulated Response Element (ISRE) (AID 2282948). To be noted: HepG2 ISRE cis-reporter (Attagene), mRNA transcription readout; actives raise or lower the signal. An outline of the steps:
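Transiently transfected HepG2 cells carrying cis-element reporter units, dosed 24 hours. Reporter mRNA quantified by RT-PCR, fluorescent primer extension, HpaI digestion and capillary electrophoresis. Bidirectional fitting relative to DMSO.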

The nature of test [14]: ATG_M_32_CIS: Attagene CIS-FACTORIAL HepG2 Assay for M32 Transcription Factor (Internal Marker) (AID 2282949).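 Also: background control marker of the multiplexed CIS panel rather than a real target.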 To be noted: HepG2 Attagene cis-factorial M32 reporter, mRNA; actives raise or lower the signal. An outline of the steps:
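Following 24 h chemical exposure of HepG2 cells transiently expressing cis-promoter reporter constructs, reporter transcript levels were determined by RT-PCR with fluorescent labelling and capillary electrophoresis, then fitted bidirectionally against DMSO.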

Test [15] in a line: ATG_M_06_CIS: Attagene CIS-FACTORIAL HepG2 Assay for M06 Transcription Factor (Internal Marker) (AID 2282950). To be noted: HepG2 Attagene CIS-FACTORIAL M06 internal marker reporter; actives raise or lower the signal. Put shortly: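 Fluorescence-labelled RT-PCR products from cis-promoter reporter units, cut with HpaI and resolved by capillary electrophoresis, give the signal. Cells are human HepG2, dosed for 24 h. Serves as background control, fitted relative to DMSO.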

Test [16] concerns the target Hypoxia-inducible factor 1-alpha (Homo sapiens) (UniProt Q16665). Briefly: ATG_HIF1a_CIS: Attagene CIS-FACTORIAL HepG2 Assay for human Hypoxia Inducible Factor 1 (HIF1A) (AID 2282951). Conditions: HepG2 Attagene cis-factorial HIF1a reporter transcription; actives raise or lower the signal. Put shortly: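 HepG2 cells transiently transfected with multiple cis-regulated reporter transcription units measure endogenous transcription factor activity. After 24 h exposure, reporter mRNA is quantified by RT-PCR with 6-FAM labelling, HpaI digestion and capillary electrophoresis. Bidirectional fitting against DMSO.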

Test [17] addresses Hepatocyte nuclear factor 6 (Homo sapiens) (UniProt Q9UBC0). Briefly: ATG_HNF6_CIS: Attagene CIS-FACTORIAL HepG2 Assay for human Hepatocyte Nuclear Factor 6 (HNF6) (AID 2282952). To be noted: HepG2 Attagene cis-factorial HNF6 reporter transcription; actives raise or lower the signal. An outline of the steps: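 HepG2 cells transiently transfected with cis-element-driven multiple reporter transcription units, dosed 24 h; reporter mRNA quantified by RT-PCR, FAM primer extension, HpaI digestion and capillary electrophoresis; bidirectional fit versus DMSO baseline.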

For test [18], the target named is Heat shock factor protein 1 (Homo sapiens) (UniProt Q00613). Briefly: ATG_HSE_CIS: Attagene CIS-FACTORIAL HepG2 Assay for human Heat Shock Transcription Factor 1 (HSE) (AID 2282953). Conditions: HepG2 HSE cis-reporter, Attagene RNA transcription; actives raise or lower the signal. An outline of the steps: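 After a 24 h incubation with test chemical, transfected HepG2 cells were harvested for RNA; reporter transcripts were measured by RT-PCR and capillary electrophoresis. Values reflect gain or loss of signal relative to DMSO.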
Heat shock factor protein 1 (Homo sapiens), sequence (Q00613 whole entry, looked up): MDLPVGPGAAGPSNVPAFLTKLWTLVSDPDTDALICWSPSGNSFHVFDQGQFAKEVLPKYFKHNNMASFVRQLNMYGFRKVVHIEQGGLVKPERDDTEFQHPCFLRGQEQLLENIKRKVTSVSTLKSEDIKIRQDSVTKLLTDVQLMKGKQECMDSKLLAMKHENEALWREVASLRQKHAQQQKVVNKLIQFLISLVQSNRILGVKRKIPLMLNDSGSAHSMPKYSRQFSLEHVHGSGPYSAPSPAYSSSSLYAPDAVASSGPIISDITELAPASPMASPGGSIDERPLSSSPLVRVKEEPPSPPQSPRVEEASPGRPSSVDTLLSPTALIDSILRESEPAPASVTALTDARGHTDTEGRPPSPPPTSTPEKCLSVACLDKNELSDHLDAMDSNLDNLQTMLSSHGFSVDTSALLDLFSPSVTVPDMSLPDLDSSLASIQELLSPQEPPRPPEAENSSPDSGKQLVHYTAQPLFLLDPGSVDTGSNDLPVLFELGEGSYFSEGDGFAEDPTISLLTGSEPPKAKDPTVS

The nature of test [19]: ATG_MRE_CIS: Attagene CIS-FACTORIAL HepG2 Assay for human Metal Responsive Element (MRE) (AID 2282954). Conditions: HepG2 MRE cis-reporter transcription, Attagene multiplex; actives raise or lower the signal. Put shortly: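 After a 24 h chemical exposure, transiently transfected HepG2 cells yield RNA whose reporter sequences are amplified, FAM-labelled and sized by capillary electrophoresis. Curves are fitted bidirectionally relative to DMSO.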

Test [20] is described as follows: ATG_PBREM_CIS: Attagene CIS-FACTORIAL HepG2 Assay for human Phenobarbital-responsive Enhancer Module (PBREM) (AID 2282955). Conditions: HepG2 PBREM cis-reporter, Attagene multiplexed transcription; actives raise or lower the signal. An outline of the steps: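 HepG2 cells transiently transfected with multiple cis-regulated reporter units measure endogenous transcription factor activity; 24 h compound exposure. Reporter mRNA quantified by RT-PCR, fluorescent labelling, HpaI digestion and capillary electrophoresis; bidirectional fit versus DMSO.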

Hepatocyte nuclear factor 6 (Homo sapiens), sequence (Q9UBC0 whole entry, looked up): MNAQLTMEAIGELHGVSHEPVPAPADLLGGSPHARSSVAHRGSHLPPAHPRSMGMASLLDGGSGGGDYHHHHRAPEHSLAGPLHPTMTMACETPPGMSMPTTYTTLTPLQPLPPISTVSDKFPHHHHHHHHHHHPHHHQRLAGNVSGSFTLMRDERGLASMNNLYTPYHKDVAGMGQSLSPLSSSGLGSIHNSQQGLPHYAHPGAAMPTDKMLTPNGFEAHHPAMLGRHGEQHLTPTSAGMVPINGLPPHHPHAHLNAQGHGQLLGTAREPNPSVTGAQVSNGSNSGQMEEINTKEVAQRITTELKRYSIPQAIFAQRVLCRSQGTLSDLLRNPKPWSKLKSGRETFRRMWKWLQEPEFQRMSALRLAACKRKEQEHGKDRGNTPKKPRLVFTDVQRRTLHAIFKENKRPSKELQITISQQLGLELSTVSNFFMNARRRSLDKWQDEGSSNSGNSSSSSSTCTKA
Hypoxia-inducible factor 1-alpha (Homo sapiens), sequence (Q16665 whole entry, looked up): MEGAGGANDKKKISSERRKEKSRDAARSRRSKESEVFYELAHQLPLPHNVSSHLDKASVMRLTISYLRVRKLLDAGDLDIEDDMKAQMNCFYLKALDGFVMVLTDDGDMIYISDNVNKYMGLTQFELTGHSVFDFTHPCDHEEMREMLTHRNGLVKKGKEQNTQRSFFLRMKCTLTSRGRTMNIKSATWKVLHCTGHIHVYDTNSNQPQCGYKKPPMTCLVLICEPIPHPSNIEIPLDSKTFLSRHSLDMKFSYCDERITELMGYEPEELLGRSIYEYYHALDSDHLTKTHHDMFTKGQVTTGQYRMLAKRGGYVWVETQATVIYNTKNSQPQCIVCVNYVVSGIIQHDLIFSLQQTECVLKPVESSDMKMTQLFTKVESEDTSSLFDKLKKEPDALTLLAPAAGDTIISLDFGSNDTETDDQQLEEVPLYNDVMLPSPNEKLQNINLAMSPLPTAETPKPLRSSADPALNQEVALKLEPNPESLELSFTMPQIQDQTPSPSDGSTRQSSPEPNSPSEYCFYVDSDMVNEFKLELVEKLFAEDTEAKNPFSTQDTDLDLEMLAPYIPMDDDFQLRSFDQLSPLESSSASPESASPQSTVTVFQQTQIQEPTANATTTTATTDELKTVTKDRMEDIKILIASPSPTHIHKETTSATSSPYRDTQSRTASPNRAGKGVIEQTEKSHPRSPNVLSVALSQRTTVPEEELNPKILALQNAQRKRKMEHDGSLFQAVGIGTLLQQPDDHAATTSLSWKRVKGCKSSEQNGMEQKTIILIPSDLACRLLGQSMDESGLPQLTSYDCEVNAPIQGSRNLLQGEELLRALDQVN

With `CCOC(=O)NNc1nncc2ccccc12`, the outcome in test [1], in [2], in test [3], in [4], in test [6] and in test [7] was inactive. In addition, the result in [8], in test [9], in [10], in test [11], in test [12] and in [13] was inactive. Also, the call in test [14], in test [15], in test [16], in [17], in test [18] and in test [19] was inactive. The outcome in test [20] was inactive. For the same compound, the AC50 in test [5] was 60 µM (active).
`COCC(C)N` (stereo not drawn): the result in [1], in [2], in test [3], in [4], in test [5] and in test [6] was inactive. Further, the result in [7], in test [8], in test [9], in test [10], in [11] and in [12] was inactive. Besides, the outcome in [13], in [14], in test [15], in test [16], in test [17] and in [18] was inactive. The outcome in test [19] and in [20] was inactive.
Take `Oc1ccc(Cl)cc1Cc1cc(Cl)ccc1O`: the outcome in test [1], in [2], in [4], in test [7], in test [8] and in test [9] was inactive. The result in test [10], in test [12], in test [13], in test [14], in test [15] and in [17] was inactive. The compound was classed as inactive in test [18] and in test [20]. For the same compound, the AC50 is 8.39 µM (active) in test [3]; 3.04 µM (active) in test [5]; 6.68 µM (active) in test [6]; 11.1 µM (active) in test [11]; 11.1 µM (active) in test [16]; 11.1 µM (active) in [19].
For the compound `O=C(/C=C/C=C/c1ccc2c(c1)OCO2)N1CCCCC1`, the outcome in test [1], in test [2], in [4], in test [5], in test [6] and in [7] was inactive. For the same compound, the call in test [8], in test [9], in test [10], in test [14], in test [15] and in test [17] was inactive. Also, the outcome in test [20] was inactive. In addition, the AC50 was 100 µM (active) in test [3]; 69.4 µM (active) in test [11]; 89.5 µM (active) in test [13]; 159 µM (active) in test [18]; 96.1 µM (active) in test [19].

(Values after PubChem BioAssay (EPA / NIEHS).)
